Test results as given in PubChem BioAssay AID1159580 (chemical genetic matrix, 2015).
Out of some 5,500 compounds screened, about 2,000 (36%) were called active. Not shown: some 18% with an inconclusive outcome. Cut-off read from the data, not from the text of the source: active = normalized growth mostly below about 0.91 (no sharp cut-off); inconclusive = no clear call, values can overlap the other calls; inactive = mostly above about 0.92. The list shows a part of the results.

Assay: chemical genetic growth profiling, strain panel (AID 1159580);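 note: tested at 20 µM; growth read once vehicle control cultures reached saturation at 30 °C; 1 = growth at the plate median or of vehicle wells; lower values mean less growth of the strain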
Conditions: S. cerevisiae deletion strains, growth OD
[1] = locus YDR150W, strain NUM1, active compounds read low
[2] = locus YGR078C, strain PAC10, active compounds read low
[3] = locus YGR229C, strain SMI1, active compounds read low
[4] = locus YMR263W, strain SAP30, active compounds read low
[5] = locus YNL322C, strain KRE1, active compounds read low
[6] = locus YPL241C, strain CIN2, active compounds read low
[7] = locus YHR030C, strain SLT2, active compounds read low

Measured: normalized growth

Fc1ccc(CN(C2=NCCN2)c2c(Cl)cccc2Cl)cc1
inactive: locus YAL040C, strain CLN3, active compounds read low 0.945 | locus YCL061C, strain MRC1 (second series), active compounds read low 1.01 | [1] 1.06 | locus YDR363W, strain ESC2, active compounds read low 1.02 | locus YER002W, strain NOP16, active compounds read low 1.02 | [2] 0.984 | [3] 1.01 | [4] 0.995 | locus YNL128W, strain TEP1, active compounds read low 1.1 | locus YNL175C, strain NOP13, active compounds read low 1.01 | locus YNL197C, strain WHI3, active compounds read low 1 | locus YNL224C, strain SQS1, active compounds read low 1.01 | [5] 1 | locus YOR083W, strain WHI5 (second series), active compounds read low 1.05 | [6] 0.997

CC(C)(CO)[C@@H](O)C(=O)NCCC(=O)O
inactive: [7] 1.06 | locus YHR079C, strain IRE1, active compounds read low 1.04 | locus YJL095W, strain BCK1, active compounds read low 1.03 | locus YJR066W, strain TOR1, active compounds read low 0.964 | locus YLR113W, strain HOG1, active compounds read low 1.05 | locus YNL183C, strain NPR1, active compounds read low 0.999 | locus YOR231W, strain MKK1, active compounds read low 1.09 | locus YPL256C, strain CLN2, active compounds read low 1.09

O=C(O)C12CC3CC(CC(Br)(C3)C1)C2
inactive: locus YAL013W, strain DEP1, active compounds read low 1 | locus YBR229C, strain ROT2, active compounds read low 0.972 | locus YDL101C, strain DUN1, active compounds read low 0.984 | locus YDL134C, strain PPH21, active compounds read low 1.02 | [1] 0.982 | locus YEL061C, strain CIN8, active compounds read low 0.987 | [2] 0.99 | [3] 1.01 | [7] 1.06 | locus YHR087W, strain rtc3, active compounds read low 0.988 | locus YJL187C, strain SWE1, active compounds read low 0.945 | locus YJR043C, strain POL32, active compounds read low 1.01 | locus YJR075W, strain HOC1, active compounds read low 0.996 | locus YKL190W, strain CNB1, active compounds read low 1.01 | locus YLR039C, strain RIC1, active compounds read low 1.04 | locus YLR058C, strain SHM2 (second series), active compounds read low 1 | locus YLR085C, strain ARP6, active compounds read low 0.963 | locus YLR262C, strain YPT6, active compounds read low 1.1 | locus YML094W, strain GIM5, active compounds read low 0.991 | locus YMR219W, strain ESC1, active compounds read low 0.998 | [4] 0.993 | locus YMR307W, strain GAS1, active compounds read low 0.997 | locus YNL153C, strain GIM3, active compounds read low 0.994 | locus YNL298W, strain CLA4 (second series), active compounds read low 0.992 | [5] 0.993 | locus YNR030W, strain Alg12, active compounds read low 0.997 | locus YOL006C, strain TOP1, active compounds read low 1.05 | locus YPL055C, strain LGE1, active compounds read low 0.976 | [6] 0.994 | locus YPR135W, strain CTF4, active compounds read low 1.14
